# In PubChem BioAssay (EPA / NIEHS):
# Inconclusive results are not listed. Activity calls are given as the source filed them. The calls were made as follows, unless noted: active = hit-call score of the fitted dose curve at least 0.9, where 1 is the maximum; inconclusive = response in the unintended direction; inactive = score below 0.9.
# How the values were obtained:
# [1] = molecular target: Bile acid receptor (Homo sapiens) (UniProt Q96RI1); experiment: ATG_IR1_CIS: Attagene CIS-FACTORIAL HepG2 Assay for human Nuclear Receptor Subfamily 1 Group H Member 4 (NR1H4), IR1 submotif (AID 2282946; active = hit-call score of the fitted dose curve at least 0.9, where 1 is the maximum; inactive = score below 0.9); conditions: IR1 reporter transcription, actives raise or lower the signal
# Outline: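 Readout: reporter transcript levels by RT-PCR with fluorescent capillary electrophoresis, from HepG2 cells transiently transfected with multiplexed cis-regulated reporters and dosed 24 h. Gain- or loss-of-signal fitted versus DMSO negative control.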
# [2] = molecular target: Nuclear receptor subfamily 1 group I member 3 (Homo sapiens) (UniProt Q14994); experiment: ATG_CAR_TRANS: Attagene TRANS-FACTORIAL HepG2 Assay for human Constitutive Androstane Receptor (CAR) (AID 2282969); conditions: HepG2 Attagene TRANS-FACTORIAL CAR reporter;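 also: activators raise reporter mRNA above DMSO so AC50 marks induction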
# Outline: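 Steps: transient transfection of HepG2 with multiple GAL4-UAS reporter units; 24 h compound incubation; RNA isolation, RT-PCR, 6-FAM primer extension, HpaI digest; capillary electrophoresis. Gain-of-signal relative to DMSO negative control.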
# [3] = ATG_M_19_TRANS: Attagene TRANS-FACTORIAL HepG2 Assay for M19 Transcription Factor (Internal Marker) (AID 2282974); conditions: HepG2 Attagene TRANS-FACTORIAL M19 internal marker reporter
# Outline: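 Multiplexed TRANS format: HepG2 liver cells bearing transient GAL4-UAS reporter units, chemical treatment 24 h, reporter transcripts quantified by RT-PCR plus capillary electrophoresis. DMSO defines baseline.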
# [4] = ATG_GAL4_TRANS: Attagene TRANS-FACTORIAL HepG2 Assay for GAL4 (Internal Marker) (AID 2282976); conditions: HepG2 Attagene TRANS GAL4 internal marker reporter
# Outline: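 In transfected human HepG2 liver cells dosed 24 h, GAL4 reporter mRNA serves as a baseline marker. Detection by RT-PCR with fluorescent capillary electrophoresis, activity fitted upward relative to DMSO.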
# [5] = molecular target: human Peroxisome Proliferator-activated Receptor delta (PPARd), PPARD (gene 5467) (UniProt Q03181); experiment: ATG_PPARd_TRANS: Attagene TRANS-FACTORIAL HepG2 Assay for human Peroxisome Proliferator-activated Receptor delta (PPARd) (AID 2283002)
# Outline: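 HepG2 cells transiently transfected with multiplexed GAL4-UAS reporter units and exogenous chimeric NR-Gal4 proteins; 24 h compound exposure. Reporter mRNA measured by RT-PCR, 6-FAM labelling, HpaI digestion and capillary electrophoresis; gain of signal versus DMSO.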
# [6] = TOX21_p53_BLA_p2_viability: Viability Assessment in the Tox21 HCT-116 p53 Agonism Beta-lactamase Assay, Phase 2 (AID 2283591);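 also: compound exposure lasted 16 h at 37 °C; actives lower the ATP signal meaning cytotoxicity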
# Outline: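 HCT-116 p53-bla cells (4000/well) rested 5 h at 37C, then received compounds in DMSO (217-fold dilution) for 16 h at 37C, 5% CO2. After the CCF4 read, CellTiter-Glo was added; ATP luminescence was read after 30 min at room temperature.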
# [7] = TOX21_p53_BLA_p3_viability: Viability Assessment in the Tox21 HCT-116 p53 Agonism Beta-lactamase Assay, Phase 3 (AID 2283593);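 also: cells exposed to compound for 16 h before reading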
# Outline: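 HCT-116 cells (4000/well) rested 5 h at 37C, then got DMSO compounds by pin tool (217-fold dilution) for 16 h at 37C, 5% CO2. After the bla read, CellTiter-Glo was added and luminescence read at 30 min, room temperature.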
# [8] = molecular target: Retinoic acid receptor alpha (Homo sapiens) (UniProt P10276); experiment: ATG_DR5_RAR_CIS: Attagene CIS-FACTORIAL HepG2 Assay for human Retinoic Acid Receptor Alpha (RARE), DR5 submotif (AID 2282934; active = hit-call score of the fitted dose curve at least 0.9, where 1 is the maximum; inactive = score below 0.9); conditions: HepG2 Attagene cis-factorial RARE DR5 reporter, mRNA; actives raise or lower the signal
# Outline: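 HepG2 cells transiently transfected with multiplexed reporter units under cis (DR5 RARE) promoters, so endogenous transcription factor activity is measured. After 24 h compound exposure, reporter mRNA is quantified by RT-PCR with fluorescent labelling and capillary electrophoresis; bidirectional fitting versus DMSO.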
# [9] = ATG_PPRE_CIS: Attagene CIS-FACTORIAL HepG2 Assay for human Peroxisome Proliferator-activated Response Element (PPRE) (AID 2282958; active = hit-call score of the fitted dose curve at least 0.9, where 1 is the maximum; inactive = score below 0.9); conditions: HepG2 PPRE cis-element reporter, Attagene transcription factor profiling; actives raise or lower the signal
# Outline: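 DMSO served as negative control and baseline for bidirectional curve fitting. Signal came from PPRE-regulated reporter mRNA in HepG2 cells, measured 24 h post-dosing by RT-PCR, 6-FAM primer extension and capillary electrophoresis.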
# [10] = molecular target: Oxysterols receptor LXR-beta (Homo sapiens) (UniProt P55055); experiment: ATG_LXRb_TRANS: Attagene TRANS-FACTORIAL HepG2 Assay for human Liver X Receptor beta (LXRb) (AID 2282981); conditions: HepG2 Attagene TRANS GAL4-LXRb reporter, mRNA
# Outline: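 Liver-derived HepG2 cells transfected with Gal4-responsive reporters were dosed for 24 h. Activation was scored as rise in reporter mRNA, by RT-PCR and capillary electrophoresis, above DMSO baseline.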
# [11] = molecular target: human Peroxisome Proliferator-activated Receptor alpha (PPARa), PPARA (gene 5465) (UniProt Q07869); experiment: ATG_PPARa_TRANS: Attagene TRANS-FACTORIAL HepG2 Assay for human Peroxisome Proliferator-activated Receptor alpha (PPARa) (AID 2283001)
# Outline: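 Exposure: 24 h, transiently transfected HepG2 cells. Endpoint: GAL4-UAS reporter mRNA, RT-PCR with capillary electrophoresis fluorescence. Baseline: DMSO; increases fitted.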
# [12] = molecular target: human RAR-related Orphan Receptor gamma (RORg), RORC (gene 6097) (UniProt P51449); experiment: ATG_RORg_TRANS: Attagene TRANS-FACTORIAL HepG2 Assay for human RAR-related Orphan Receptor gamma (RORg) (AID 2283011)
# Outline: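 Reporter transcripts from a transfected RORg-GAL4 chimera in HepG2 cells were quantified 24 h after dosing by RT-PCR, 6-FAM labelling, HpaI digestion and capillary electrophoresis; increases over DMSO baseline were fitted.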
# [13] = molecular target: human Retinoid X Receptor beta (RXRb), RXRB (gene 6257) (UniProt P28702); experiment: ATG_RXRb_TRANS: Attagene TRANS-FACTORIAL HepG2 Assay for human Retinoid X Receptor beta (RXRb) (AID 2283013)
# Outline: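 After a 24 h incubation with test chemical, transfected HepG2 cells carrying NR-Gal4 fusions and GAL4-UAS reporter transcription units yield RNA whose reporter cDNA is FAM-labelled, HpaI-cut and sized by capillary electrophoresis; increases over DMSO are scored.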
# [14] = molecular target: human Vitamin D Receptor (VDR), VDR (gene 7421) (UniProt P11473); experiment: ATG_VDR_TRANS: Attagene TRANS-FACTORIAL HepG2 Assay for human Vitamin D Receptor (VDR) (AID 2283022)
# Outline: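 Transactivation by an exogenous VDR-Gal4 chimera in transiently transfected HepG2 cells was measured as reporter transcript level 24 hours after chemical treatment. RT-PCR products were analysed by capillary electrophoresis and fitted in the positive direction relative to DMSO.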
# [15] = molecular target: human RAR-related Orphan Receptor beta (RORb), RORB (gene 6096) (UniProt Q92753); experiment: ATG_RORb_TRANS: Attagene TRANS-FACTORIAL HepG2 Assay for human RAR-related Orphan Receptor beta (RORb) (AID 2283010)
# Outline: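 Multiplexed transcription-factor reporter assay: HepG2 cells transiently carrying NR-Gal4/GAL4-UAS constructs, 24 h treatment, mRNA quantified by RT-PCR plus capillary electrophoresis fluorescence; activity scored as induction over DMSO.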
# [16] = molecular target: Nuclear receptor subfamily 4 group A member 2 (Homo sapiens) (UniProt P43354); experiment: ATG_NURR1_TRANS: Attagene TRANS-FACTORIAL HepG2 Assay for human Nuclear Receptor Related Protein 1 (NURR1) (AID 2282985); conditions: HepG2 Attagene TRANS reporter, mRNA readout
# Outline: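 Chimeric NR-Gal4 proteins were expressed in human HepG2 cells bearing GAL4-UAS reporter units, and induced reporter mRNA was quantified 24 h post-dosing by RT-PCR and capillary electrophoresis.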
# [17] = molecular target: Cellular tumor antigen p53 (Homo sapiens) (UniProt P04637); experiment: TOX21_p53_BLA_p3_ratio: Tox21 HCT-116 p53 Agonism Beta-lactamase Assay, Ratio, Phase 3 (AID 2283596)
# Outline: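 Cells were seeded at 4000/well, rested 5 h at 37C, then dosed with DMSO compound solutions (217-fold dilution) for 16 h. CCF4-AM substrate was loaded for 2 h at room temperature, and the 460/530 nm emission ratio was fitted for gain of signal versus DMSO.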
# [18] = TOX21_p53_BLA_p4_viability: Viability Assessment in the Tox21 HCT-116 p53 Agonism Beta-lactamase Assay, Phase 4 (AID 2283597);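 also: hits lower the luminescence signal meaning cytotoxicity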
# Outline: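 Cytotoxicity as reduced cellular ATP (CellTiter-Glo luminescence, 30 min room temperature), measured in the same wells following the CCF4 FRET p53 reading. Human HCT-116 cells received compounds in DMSO (217-fold dilution) for 16 h.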
# [19] = ATG_ERE_CIS: Attagene CIS-FACTORIAL HepG2 Assay for Estrogen Response Element (ERE) (AID 2282940; active = hit-call score of the fitted dose curve at least 0.9, where 1 is the maximum; inactive = score below 0.9); conditions: HepG2 ERE cis-reporter, Attagene RNA transcript; actives raise or lower the signal
# Outline: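 After a 24 h chemical treatment, RNA from reporter-transfected HepG2 cells is reverse-transcribed, PCR-amplified and fluorescently labelled. Fragments separated by capillary electrophoresis give reporter signal; DMSO serves as negative control.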
# [20] = TOX21_p53_BLA_p5_viability: Viability Assessment in the Tox21 HCT-116 p53 Agonism Beta-lactamase Assay, Phase 5 (AID 2283600)
# Outline: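 Viability came from CellTiter-Glo ATP luminescence, read after 30 min at room temperature. Before this, HCT-116 p53-bla cells (4000/well) had 16 hours of compound exposure at 37C, with DMSO stocks diluted 217-fold on transfer.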
# human Peroxisome Proliferator-activated Receptor alpha (PPARa), PPARA (gene 5465), sequence (Q07869 whole entry, looked up, the tested form may be a part): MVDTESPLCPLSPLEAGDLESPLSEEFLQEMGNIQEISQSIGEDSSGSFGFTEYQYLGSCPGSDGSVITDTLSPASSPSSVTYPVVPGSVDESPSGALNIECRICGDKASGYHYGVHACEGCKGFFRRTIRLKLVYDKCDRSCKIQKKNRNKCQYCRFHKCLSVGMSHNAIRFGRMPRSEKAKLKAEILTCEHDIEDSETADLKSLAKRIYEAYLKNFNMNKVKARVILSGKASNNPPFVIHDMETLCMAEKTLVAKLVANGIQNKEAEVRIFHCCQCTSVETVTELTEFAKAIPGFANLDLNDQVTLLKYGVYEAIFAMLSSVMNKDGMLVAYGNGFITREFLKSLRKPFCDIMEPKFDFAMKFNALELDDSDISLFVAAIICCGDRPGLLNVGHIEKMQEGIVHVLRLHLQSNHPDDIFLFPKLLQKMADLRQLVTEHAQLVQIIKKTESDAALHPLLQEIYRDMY
# human RAR-related Orphan Receptor beta (RORb), RORB (gene 6096), sequence (Q92753 whole entry, looked up, the tested form may be a part): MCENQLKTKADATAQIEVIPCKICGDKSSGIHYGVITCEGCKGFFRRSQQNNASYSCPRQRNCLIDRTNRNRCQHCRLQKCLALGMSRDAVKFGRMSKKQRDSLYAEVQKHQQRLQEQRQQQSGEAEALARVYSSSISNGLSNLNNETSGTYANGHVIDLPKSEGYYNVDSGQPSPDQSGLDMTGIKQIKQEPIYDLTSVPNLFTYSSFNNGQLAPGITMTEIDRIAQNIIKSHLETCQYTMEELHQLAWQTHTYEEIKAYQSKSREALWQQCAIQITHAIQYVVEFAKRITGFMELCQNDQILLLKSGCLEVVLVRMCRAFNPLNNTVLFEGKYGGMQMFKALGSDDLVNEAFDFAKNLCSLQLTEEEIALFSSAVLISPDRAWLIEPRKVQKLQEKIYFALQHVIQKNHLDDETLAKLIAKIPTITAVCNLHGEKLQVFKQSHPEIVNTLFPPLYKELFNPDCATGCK
# Oxysterols receptor LXR-beta (Homo sapiens), sequence (P55055 whole entry, looked up, the tested form may be a part): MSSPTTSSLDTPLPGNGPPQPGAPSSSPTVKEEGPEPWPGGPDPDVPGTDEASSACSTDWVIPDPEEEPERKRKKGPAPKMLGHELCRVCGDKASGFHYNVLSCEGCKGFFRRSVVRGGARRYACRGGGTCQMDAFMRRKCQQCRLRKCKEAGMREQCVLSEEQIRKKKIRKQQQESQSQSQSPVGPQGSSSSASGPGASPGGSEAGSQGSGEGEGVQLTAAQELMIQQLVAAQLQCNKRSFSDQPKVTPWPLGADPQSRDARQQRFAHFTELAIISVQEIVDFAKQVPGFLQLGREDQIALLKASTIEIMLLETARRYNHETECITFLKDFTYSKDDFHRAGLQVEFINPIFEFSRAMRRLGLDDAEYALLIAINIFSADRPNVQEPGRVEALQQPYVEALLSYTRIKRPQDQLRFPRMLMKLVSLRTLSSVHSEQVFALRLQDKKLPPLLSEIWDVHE
# human Peroxisome Proliferator-activated Receptor delta (PPARd), PPARD (gene 5467), sequence (Q03181 whole entry, looked up, the tested form may be a part): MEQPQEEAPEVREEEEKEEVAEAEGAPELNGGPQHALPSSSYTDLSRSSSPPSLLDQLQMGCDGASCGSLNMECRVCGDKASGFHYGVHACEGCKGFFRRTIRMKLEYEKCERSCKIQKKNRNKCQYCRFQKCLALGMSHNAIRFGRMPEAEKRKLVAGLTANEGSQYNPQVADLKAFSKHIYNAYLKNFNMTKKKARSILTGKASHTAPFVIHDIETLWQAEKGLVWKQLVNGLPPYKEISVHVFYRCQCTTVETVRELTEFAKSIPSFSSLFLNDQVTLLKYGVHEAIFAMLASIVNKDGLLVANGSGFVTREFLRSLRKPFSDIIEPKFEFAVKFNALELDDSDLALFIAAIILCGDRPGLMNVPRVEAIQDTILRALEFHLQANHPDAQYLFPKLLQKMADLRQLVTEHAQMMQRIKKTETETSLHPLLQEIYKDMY
# Retinoic acid receptor alpha (Homo sapiens), sequence (P10276 whole entry, looked up): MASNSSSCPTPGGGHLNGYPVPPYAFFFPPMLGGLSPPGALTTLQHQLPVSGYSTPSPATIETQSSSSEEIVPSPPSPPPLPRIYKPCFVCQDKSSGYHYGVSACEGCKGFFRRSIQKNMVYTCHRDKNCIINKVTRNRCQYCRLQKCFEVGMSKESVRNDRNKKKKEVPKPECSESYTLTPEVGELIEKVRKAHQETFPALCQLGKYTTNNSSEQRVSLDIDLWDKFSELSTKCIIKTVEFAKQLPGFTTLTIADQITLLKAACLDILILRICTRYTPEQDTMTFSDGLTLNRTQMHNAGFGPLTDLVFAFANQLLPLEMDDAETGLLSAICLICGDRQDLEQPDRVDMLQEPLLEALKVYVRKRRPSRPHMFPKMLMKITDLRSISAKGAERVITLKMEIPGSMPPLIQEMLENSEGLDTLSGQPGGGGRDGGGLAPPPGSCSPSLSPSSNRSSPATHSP
# human RAR-related Orphan Receptor gamma (RORg), RORC (gene 6097), sequence (P51449 whole entry, looked up, the tested form may be a part): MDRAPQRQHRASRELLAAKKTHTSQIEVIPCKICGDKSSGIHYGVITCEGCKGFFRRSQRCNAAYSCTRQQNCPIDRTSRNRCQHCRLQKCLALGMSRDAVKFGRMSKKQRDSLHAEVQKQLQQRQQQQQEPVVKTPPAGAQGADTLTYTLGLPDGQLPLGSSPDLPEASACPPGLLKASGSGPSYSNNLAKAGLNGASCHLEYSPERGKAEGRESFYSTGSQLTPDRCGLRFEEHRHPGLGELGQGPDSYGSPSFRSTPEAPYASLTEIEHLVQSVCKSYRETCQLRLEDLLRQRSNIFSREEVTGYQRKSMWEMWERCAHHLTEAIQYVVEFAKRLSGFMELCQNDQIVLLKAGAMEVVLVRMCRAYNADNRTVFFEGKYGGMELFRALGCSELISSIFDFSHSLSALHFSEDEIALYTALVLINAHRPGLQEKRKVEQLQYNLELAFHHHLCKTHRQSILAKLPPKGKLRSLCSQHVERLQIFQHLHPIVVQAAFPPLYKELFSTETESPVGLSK
# Nuclear receptor subfamily 1 group I member 3 (Homo sapiens), sequence (Q14994 whole entry, looked up, the tested form may be a part): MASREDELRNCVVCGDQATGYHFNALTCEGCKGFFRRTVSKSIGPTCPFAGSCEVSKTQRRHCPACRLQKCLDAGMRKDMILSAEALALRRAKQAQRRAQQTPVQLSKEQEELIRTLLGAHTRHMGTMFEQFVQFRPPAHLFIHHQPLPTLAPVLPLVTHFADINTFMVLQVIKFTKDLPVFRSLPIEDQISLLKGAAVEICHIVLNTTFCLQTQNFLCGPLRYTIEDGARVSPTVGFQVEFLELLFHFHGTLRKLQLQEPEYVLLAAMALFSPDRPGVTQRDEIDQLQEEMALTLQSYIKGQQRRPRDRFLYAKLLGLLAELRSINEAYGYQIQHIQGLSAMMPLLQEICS
# human Retinoid X Receptor beta (RXRb), RXRB (gene 6257), sequence (P28702 whole entry, looked up, the tested form may be a part): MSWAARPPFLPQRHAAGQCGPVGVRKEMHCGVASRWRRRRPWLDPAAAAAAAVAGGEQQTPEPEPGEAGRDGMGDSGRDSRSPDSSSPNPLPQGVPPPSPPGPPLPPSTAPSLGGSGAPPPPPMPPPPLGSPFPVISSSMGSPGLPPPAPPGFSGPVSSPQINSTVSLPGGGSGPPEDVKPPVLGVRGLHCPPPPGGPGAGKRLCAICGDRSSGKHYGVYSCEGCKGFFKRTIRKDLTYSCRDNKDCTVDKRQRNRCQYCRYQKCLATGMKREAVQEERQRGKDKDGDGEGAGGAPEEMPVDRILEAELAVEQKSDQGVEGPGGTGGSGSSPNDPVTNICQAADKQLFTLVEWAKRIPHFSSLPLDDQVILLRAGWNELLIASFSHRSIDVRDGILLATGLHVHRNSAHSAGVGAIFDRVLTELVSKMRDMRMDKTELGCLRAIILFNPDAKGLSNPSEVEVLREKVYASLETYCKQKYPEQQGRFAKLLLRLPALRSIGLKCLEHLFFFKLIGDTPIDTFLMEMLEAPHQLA
# Cellular tumor antigen p53 (Homo sapiens), sequence (P04637 whole entry, looked up): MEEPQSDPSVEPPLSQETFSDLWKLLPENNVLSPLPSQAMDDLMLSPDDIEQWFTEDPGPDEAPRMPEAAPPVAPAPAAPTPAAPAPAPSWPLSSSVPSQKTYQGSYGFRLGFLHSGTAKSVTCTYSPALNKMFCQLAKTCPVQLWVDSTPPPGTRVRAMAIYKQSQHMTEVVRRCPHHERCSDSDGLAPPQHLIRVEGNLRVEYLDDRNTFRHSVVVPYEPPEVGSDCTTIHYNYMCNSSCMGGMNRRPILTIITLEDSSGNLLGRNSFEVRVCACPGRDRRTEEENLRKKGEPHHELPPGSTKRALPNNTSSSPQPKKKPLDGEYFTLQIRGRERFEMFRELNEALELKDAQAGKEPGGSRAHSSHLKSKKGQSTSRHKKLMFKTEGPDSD
# human Vitamin D Receptor (VDR), VDR (gene 7421), sequence (P11473 whole entry, looked up, the tested form may be a part): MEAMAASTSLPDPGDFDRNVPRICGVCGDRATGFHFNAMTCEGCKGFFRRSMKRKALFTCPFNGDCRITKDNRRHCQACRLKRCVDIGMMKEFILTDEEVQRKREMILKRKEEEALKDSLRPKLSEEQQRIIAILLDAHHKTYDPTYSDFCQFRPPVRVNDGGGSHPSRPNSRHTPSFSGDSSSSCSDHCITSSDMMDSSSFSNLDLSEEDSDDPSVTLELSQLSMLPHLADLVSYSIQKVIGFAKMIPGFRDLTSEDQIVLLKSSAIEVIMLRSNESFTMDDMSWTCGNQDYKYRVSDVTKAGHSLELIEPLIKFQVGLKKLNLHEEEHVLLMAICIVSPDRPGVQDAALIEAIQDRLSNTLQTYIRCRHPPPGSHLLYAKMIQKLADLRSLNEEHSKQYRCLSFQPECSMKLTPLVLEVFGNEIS
smiles,measurement,setting,value
COCC(=O)N(c1c(C)cccc1C)N1CCOC1=O,outcome,[1],inactive
same,outcome,[2],inactive
same,outcome,[3],inactive
same,outcome,[4],inactive
same,outcome,[5],inactive
same,outcome,[6],inactive
same,outcome,[7],inactive
Nc1ccc(-c2ccc(N)c(N)c2)cc1N,outcome,[8],inactive
same,outcome,[1],inactive
same,outcome,[9],inactive
same,outcome,[10],inactive
same,outcome,[11],inactive
same,outcome,[5],inactive
same,outcome,[12],inactive
same,outcome,[13],inactive
same,outcome,[14],inactive
O=C(O)CCl,outcome,[8],inactive
same,outcome,[3],inactive
same,outcome,[11],inactive
same,outcome,[15],inactive
same,outcome,[12],inactive
same,outcome,[13],inactive
Nc1ccccc1,outcome,[9],inactive
same,outcome,[4],inactive
same,outcome,[10],inactive
same,outcome,[11],inactive
same,outcome,[14],inactive
NNc1ccccc1,outcome,[2],inactive
same,outcome,[10],inactive
same,outcome,[16],inactive
same,outcome,[11],inactive
same,outcome,[13],inactive
N#CC(c1ccccc1)c1ccccc1,outcome,[8],inactive
same,outcome,[1],inactive
same,outcome,[9],inactive
same,outcome,[2],inactive
same,outcome,[4],inactive
same,outcome,[16],inactive
same,outcome,[5],inactive
same,outcome,[15],inactive
same,AC50,[13],49.1 µM (active)
same,outcome,[14],inactive
same,outcome,[6],inactive
same,outcome,[7],inactive
same,outcome,[17],inactive
same,outcome,[18],inactive
CN(C)CCC#N,outcome,[8],inactive
same,outcome,[19],inactive
same,outcome,[9],inactive
same,outcome,[3],inactive
same,outcome,[4],inactive
same,outcome,[10],inactive
same,outcome,[11],inactive
same,outcome,[12],inactive
same,outcome,[13],inactive
same,outcome,[14],inactive
same,outcome,[6],inactive
same,outcome,[18],inactive
same,outcome,[20],inactive
CCCCOP(=O)(O)OCCCC,outcome,[19],inactive
same,outcome,[1],inactive
same,outcome,[9],inactive
same,outcome,[10],inactive
same,outcome,[11],inactive
same,outcome,[5],inactive
c1ccc2c(c1)CCCC2,outcome,[19],inactive
same,outcome,[1],inactive
same,outcome,[3],inactive
same,outcome,[4],inactive
same,outcome,[10],inactive
same,outcome,[15],inactive
same,outcome,[12],inactive
same,outcome,[14],inactive
same,outcome,[6],inactive
same,outcome,[7],inactive
same,outcome,[17],inactive
ClC1=C(Cl)[C@]2(Cl)[C@@H]3[C@@H](Cl)[C@H](Cl)C[C@@H]3[C@@]1(Cl)C2(Cl)Cl,outcome,[8],inactive
same,outcome,[19],inactive
same,outcome,[1],inactive
same,outcome,[9],inactive
same,outcome,[2],inactive
same,outcome,[3],inactive
same,outcome,[11],inactive
same,outcome,[15],inactive
same,outcome,[13],inactive
Cl/C=C\CCl,outcome,[8],inactive
same,outcome,[9],inactive
same,outcome,[3],inactive
same,outcome,[4],inactive
same,outcome,[11],inactive
same,outcome,[5],inactive
same,outcome,[12],inactive
same,outcome,[13],inactive
same,outcome,[14],inactive
